Screening data from PubChem.
HT1080-NT tox – kills 2HG-producing HT-1080-NT fibrosarcoma cells. actives 1.6% (n = 360,000). Potency, µM (highest dose often 46.1 µM), actives largely listed as cytotoxic. HT-1080-NT fibrosarcoma viability, CellTiter-Glo ATP luminescence, 48 h. AID 686970;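 further: NT is the 2HG producing partner of a matched IDH1 knockdown line; nearly all actives have a fitted effect of over 55% in size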
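750 cells/well, RPMI + 5% FBS; 2 h settle, compound pin-transfer, 48 h at 37 degrees C. CellTiter-Glo 10 min RT, luminescence. Normalized to DMSO and media-only wells.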
HT1080 IDH1KD tx – kills HT-1080 cells with IDH1 knockdown. HT-1080 IDH1 knockdown viability, ATP luminescence, 48 h. Potency, µM (doses to about 46.1 µM), actives largely listed as cytotoxic. actives 2% (n = 360,000)
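Viability of IDH1-knockdown HT-1080 fibrosarcoma cells was assessed by CellTiter-Glo after 48 h at 37 °C with titrated compound; concentration-effect curves were classified by fit quality and response size.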
DT40 TDP1 no CPT – qHTS for Inhibitors of human tyrosyl-DNA phosphodiesterase 1 (TDP1): qHTS in cells in absence of CPT. DT40 Tdp1-/- hTDP1 cells, no CPT, ATP luminescence, 48 h. Potency, µM (top dose mostly 46.2 µM), usual class: inhibitors. actives 15% (n = 420,000). AID 686978, 2013; further: nearly all actives have a fitted effect of over 55% in size
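DT40 Tdp1-/-;hTDP1 cells, no CPT (DMSO vehicle only), 400 cells/well; compounds pin-transferred; ≥48 hr, 37 °C; CellTiter-Glo 30 min RT dark, luminescence read.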
IL-1B inflam inh – inhibitors of inflammasome signaling (IL-1 beta secretion) | AID 743279 | THP-1 LPS/ATP IL-1B secretion, AlphaLISA, 16 h; active compounds read low | activity change, % at 57.5 µM | actives 4.7% (n = 360,000); in the data active means activity change below about -50%; inconclusive means mostly about -30% to -49%
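Secreted IL-1B measured by AlphaLISA bead assay after 16 h compound exposure of THP-1 cells; compounds (final up to 57.5 uM) added 1 h before LPS (250 ng/mL) and ATP (1.25 mM) stimulation; lower signal means less secretion.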
TDP1 cell CPT – growth inhibition of DT40 Tdp1-/-;hTDP1 cells with camptothecin (screen for TDP1 inhibitors). chicken DT40 Tdp1-/-;hTDP1 cells + 20 nM CPT, ATP luminescence, 48 h. actives 12% (n = 420,000). Potency, µM (doses to about 46.2 µM), usual class: inhibitors; further: nearly all actives have a fitted effect of over 55% in size
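Chicken DT40 Tdp1-/- cells complemented with human TDP1, 400 cells/well, exposed to compounds plus 20 nM camptothecin for at least 48 h at 37 C; viability read as ATP content by CellTiter-Glo luminescence.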
A number is an active result; i = inactive; ? = inconclusive; nt = no result shown; [ ] = another dose, or the depositor's remark. Compounds with a hit are over-represented: about 19% of the library has one in this group of screens. Unless noted, the call rests on the fitted dose curve; in most records, active means well fitted curve in the direction sought with a large enough effect; inconclusive means small, poorly fitted or top-dose-only effect, or another doubt; inactive means no such curve, though single readings can be large; an effect the other way counts as inactive or inconclusive.

SMILES	HT1080-NT tox	HT1080 IDH1KD tx	DT40 TDP1 no CPT	IL-1B inflam inh	TDP1 cell CPT
COc1ccc2c(c1)CC(N1CCN(C)CC1)c1cc(OC)ccc1S2 (stereo unspecified)	?	20.6µM	?	-93.2	?
O=S(=O)(c1ccccc1)N1CCN=C1SCc1c(F)cccc1Cl	i	i	?	i	13µM
Cc1cc(Nc2ccc([N+](=O)[O-])cc2)c2ccccc2n1	?	?	18.4µM	-80.1	16.4µM
CC1CCN(C(=O)C2CCCCN2S(=O)(=O)c2cccc([N+](=O)[O-])c2)CC1 (stereo unspecified)	i	i	?	i	?
COc1ccc2c(c1)cc(C(=O)N[C@H](C(=O)N1CCC(C(=O)O)CC1)C(C)C)n2C	i	i	i	i	i
CC(C)C(c1nnnn1Cc1ccc(F)cc1)N1CCN(C(=O)c2ccco2)CC1 (stereo unspecified)	i	i[9.24 µM]	16.4µM	i	?
O=C(CN(C(=O)c1ccccc1Cl)N1C(=O)CCCC1=O)c1ccc(Cl)cc1	i	i	i	i	i
O=C(CCl)N1N=C(c2ccco2)CC1c1ccco1 (stereo unspecified)	26µM	?	13µM	-99	9.2µM
COC(=O)c1ccccc1S(=O)(=O)NNC(=O)c1nn(C)c(=O)c2ccccc12	i	i	i	i	i
CCCOc1ccc(C2CC(=O)Nc3c2c(=O)n(C)c(=O)n3C)cc1OC (stereo unspecified)	nt	nt	i	nt	i
O=C(OCc1cc(=O)n2nc(-c3cccs3)sc2n1)c1ccc(F)cc1	nt	nt	i	nt	i
Cc1ccc(S(=O)(=O)N2CCN(C(=O)COC(=O)C3(C)CC3(Cl)Cl)CC2)c(C)c1 (stereo unspecified)	i[9.24 µM]	i	?	i	23µM
CC(=O)Oc1ccc(C(=O)NC(C)CCc2ccccc2)cc1 (stereo unspecified)	i	i	i	i	i
COCCNC(=O)CN1C(=O)/C(=C/c2ccccc2)Oc2ccc(C(C)(C)C)cc21	i	i	?	-52.9	?
Cc1ccc(NC(=S)C2=C(O)c3ccccc3N(C)S2(=O)=O)cc1	i	i	21µM	i	?
Cc1ccc(C(=O)NCCc2nnc3ccc(NCCCN4CCOCC4)nn23)cc1	i	i	i	i	i
COC(=O)c1ccc(OCCOCCOc2cccc3ccc(C)nc23)cc1	i	i	23µM	i	?
c1ccc2c(c1)oc1c(NCc3ccc4c(c3)OCO4)ncnc12	i	i	?	i	?
CN1CCN(c2ccc([N+](=O)[O-])cc2NC(=O)c2cccs2)CC1	i	i	23.1µM	i	?
CN(C)c1ccc(/C=C/c2nc3ccccc3c(=O)[nH]2)cc1	i	?	10.3µM	i	20.6µM
O=c1cc(N/N=C/c2ccccc2)[nH]c(=O)[nH]1	3.66µM	7.31µM	4.61µM	-99.1	4.11µM
COc1cc(NC(=O)CN2C(=O)C(c3ccccc3)=NC2(C)C)cc(OC)c1	i	i	i	i	i
CCOC(=O)COn1c(=O)c(-c2ccc(C)cc2)[n+]([O-])c2ccccc21	i	i	i	i	i
CCn1c(=O)c(C(=O)Nc2ccc(C(C)=O)cc2)nc2ccccc21	nt	nt	i	nt	i
COc1ccc2cnn(-c3ccc(C)cc3)c(=O)c2c1OC	i	i[9.24 µM]	21µM	i	15µM
SMILES	HT1080-NT tox	HT1080 IDH1KD tx	DT40 TDP1 no CPT	IL-1B inflam inh	TDP1 cell CPT
COc1ccccc1C(=O)N/C(=C\c1ccc(Br)cc1)C(=O)N1CCCC1	i	i	?	i	i
CCn1c(SCC(=O)N2CCN(c3ccc(Cl)cc3)CC2)nc2ccccc2c1=O	i	i	?	i	?
CCCn1cc(C(=O)N(C)C2CCCN(Cc3ccccc3F)C2)c(C)n1 (stereo unspecified)	i	i	i	i	i
Cc1ccc(Nc2cc(C)c(C#N)c3nc4ccccc4n23)c(C)c1	nt	nt	13µM	nt	15µM
O=[N+]([O-])c1ccccc1NCCOc1ccccc1	i	i	i	i	i
CC1CCC(NC(=O)CN2C(=O)NC(C)(C)C2=O)CC1 (stereo unspecified)	i	i	i	i	i
COC(=O)c1ccc(CN(c2ccc(C(=O)O)c(O)c2)S(=O)(=O)c2ccc(Cl)c([N+](=O)[O-])c2)cc1	i	i	16µM	-86	16µM
Cc1c(C)n(Cc2ccccc2)c2ccc(C(=O)NCCCN3CCOCC3)cc12	?	?	?	i	?
